Measurements: PubChem BioAssay AID1159580 (chemical genetic matrix, 2015)
Several values for one entry are separate records, joined by “and”; a condition that tells them apart may be missing. Equal values may be shown once. Hit rate of the full screen: of about 5,500 compounds, about 2,000 (36%) were called active. Not shown: some 18% with an inconclusive outcome. No stated cut-off is given here; in the data, active means normalized growth mostly below about 0.91 (no sharp cut-off); inconclusive means no clear call, values can overlap the other calls; inactive means mostly above about 0.92. The list shows a part of the results.

Assay: chemical genetic growth profiling, strain panel (AID 1159580);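 further: tested at 20 µM; growth read once vehicle control cultures reached saturation at 30 °C; 1 = growth at the plate median or of vehicle wells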
Details: S. cerevisiae deletion strains, growth OD

Measured: normalized growth

CN(C)N=Nc1nc[nH]c1C(N)=O
inactive: locus YAL013W, strain DEP1, stronger effect = lower value 1.01 | locus YAL021C, strain ccr4, stronger effect = lower value 0.968 | locus YAL026C, strain drs2, stronger effect = lower value 1 | locus YAL030W, strain snc1, stronger effect = lower value 0.976 | locus YBL061C, strain skt5, stronger effect = lower value 0.976 | locus YBR009C, strain hhf1, stronger effect = lower value 1.02 | locus YBR021W, strain FUR4, stronger effect = lower value 1.02 | locus YBR023C, strain chs3, stronger effect = lower value 0.982 | locus YBR171W, strain sec66, stronger effect = lower value 0.969 | locus YBR229C, strain ROT2, stronger effect = lower value 1.01 | locus YBR231C, strain swc5, stronger effect = lower value 0.985 | locus YBR279W, strain paf1, stronger effect = lower value 0.966 | locus YCL011C, strain gbp2, stronger effect = lower value 0.953 | locus YCL016C, strain dcc1, stronger effect = lower value 0.957 | locus YCL029C, strain bik1, stronger effect = lower value 1 | locus YCL061C, strain MRC1, stronger effect = lower value 0.992 | locus YCL069W, strain vba3, stronger effect = lower value 0.984 | locus YCR088W, strain abp1, stronger effect = lower value 0.968 | locus YDL005C, strain med2, stronger effect = lower value 0.965 | locus YDL035C, strain GPR1, stronger effect = lower value 1.02 | locus YDL040C, strain nat1, stronger effect = lower value 0.979 | locus YDL074C, strain BRE1, stronger effect = lower value 1.01 | locus YDL101C, strain DUN1, stronger effect = lower value 1.01 | locus YDL134C, strain PPH21, stronger effect = lower value 1.02 | locus YDL185W, strain tfp1, stronger effect = lower value 0.997 | locus YDL192W, strain arf1, stronger effect = lower value 0.996 | locus YDR001C, strain nth1, stronger effect = lower value 0.975 | locus YDR069C, strain doa4, stronger effect = lower value 0.976 | locus YDR101C, strain arx1, stronger effect = lower value 1.01 | locus YDR137W, strain rgp1, stronger effect = lower value 0.975 | locus YDR150W, strain NUM1, stronger effect = lower value 1.01 | locus YDR159W, strain sac3, stronger effect = lower value 1.02 | locus YDR162C, strain NBP2, stronger effect = lower value 1.03 | locus YDR195W, strain ref2 1.01 | locus YDR297W, strain sur2, stronger effect = lower value 0.966 | locus YDR318W, strain mcm21, stronger effect = lower value 1 | locus YDR334W, strain swr1, stronger effect = lower value 0.949 | locus YDR335W, strain msn5, stronger effect = lower value 0.965 | locus YDR388W, stronger effect = lower value 0.992 | locus YDR392W, strain spt3, stronger effect = lower value 0.918 | locus YDR502C, strain sam2, stronger effect = lower value 1.01 | locus YEL003W, strain gim4, stronger effect = lower value 0.977 | locus YEL037C, strain rad23, stronger effect = lower value 0.985 | locus YEL061C, strain CIN8 (second series), stronger effect = lower value 0.98 | locus YEL061C, strain CIN8, stronger effect = lower value 1.01 | locus YER015W, strain faa2, stronger effect = lower value 0.981 | locus YER016W, strain bim1, stronger effect = lower value 0.98 | locus YER110C, stronger effect = lower value 0.995 | locus YER111C, strain swi4, stronger effect = lower value 0.987 | locus YER155C, strain BEM2 (second series), stronger effect = lower value 0.998 | locus YER155C, strain BEM2, stronger effect = lower value 1 | locus YER167W, strain BCK2, stronger effect = lower value 1.02 | locus YFR010W, strain ubp6, stronger effect = lower value 0.987 | locus YGL078C, strain dbp3, stronger effect = lower value 0.999 | locus YGL086W, strain mad1, stronger effect = lower value 1.01 | locus YGL167C, strain pmr1, stronger effect = lower value 0.981 | locus YGL173C, strain kem1, stronger effect = lower value 0.961 | locus YGL227W, strain vid30, stronger effect = lower value 0.979 | locus YGL240W, strain doc1, stronger effect = lower value 0.951 | locus YGL248W, strain PDE1, stronger effect = lower value 1.01 | locus YGL253W, strain hxk2, stronger effect = lower value 0.953 | locus YGR078C, strain PAC10, stronger effect = lower value 1 | locus YGR135W, strain pre9, stronger effect = lower value 1 | locus YGR252W, strain gcn5, stronger effect = lower value 1.05 | locus YHR013C, strain ard1, stronger effect = lower value 0.965 | locus YHR027C, strain rpn1, stronger effect = lower value 0.967 | locus YHR030C, strain SLT2, stronger effect = lower value 1.01 | locus YHR079C, strain IRE1 (second series), stronger effect = lower value 1 | locus YHR079C, strain IRE1, stronger effect = lower value 1.02 | locus YHR094C, strain hxt1, stronger effect = lower value 0.999 | locus YHR129C, strain ARP1, stronger effect = lower value 1.01 | locus YHR142W, strain chs7, stronger effect = lower value 0.926 | locus YHR200W, strain rpn10, stronger effect = lower value 1.01 | locus YIL066C, strain RNR3, stronger effect = lower value 1.01 | locus YIL073C, strain SPO22, stronger effect = lower value 1.02 | locus YIL125W, strain kgd1, stronger effect = lower value 0.995 | locus YIR030C, strain dcg1, stronger effect = lower value 1.01 | locus YJL092W, strain hpr5, stronger effect = lower value 0.984 | locus YJL095W, strain BCK1 (second series), stronger effect = lower value 0.966 | locus YJL095W, strain BCK1, stronger effect = lower value 1.01 and 1.03 | locus YJL115W, strain asf1, stronger effect = lower value 0.968 | locus YJL129C, strain trk1, stronger effect = lower value 0.958 | locus YJL134W, strain LCB3, stronger effect = lower value 1 | locus YJL154C, strain vps35, stronger effect = lower value 0.954 | locus YJL164C, strain tpk1, stronger effect = lower value 0.989 | locus YJL166W, strain qcr8, stronger effect = lower value 0.936 | locus YJL168C, strain set2, stronger effect = lower value 1.01 | locus YJL187C, strain SWE1 (second series), stronger effect = lower value 1.02 | locus YJL187C, strain SWE1, stronger effect = lower value 0.993 | locus YJR043C, strain POL32, stronger effect = lower value 1.03 | locus YJR066W, strain TOR1, stronger effect = lower value 1 | locus YJR075W, strain HOC1, stronger effect = lower value 1.01 | locus YKL009W, strain mrt4, stronger effect = lower value 1 | locus YKL068W, stronger effect = lower value 0.997 | locus YKL085W, strain MDH1 (second series), stronger effect = lower value 0.999 | locus YKL085W, strain MDH1, stronger effect = lower value 0.999 | locus YKL160W, strain elf1, stronger effect = lower value 0.931 | locus YKR001C, strain vps1, stronger effect = lower value 1 | locus YKR026C, strain gcn3, stronger effect = lower value 0.975 | locus YKR091W, strain srl3, stronger effect = lower value 0.97 | locus YLL001W, strain dnm1, stronger effect = lower value 0.916 | locus YLL026W, stronger effect = lower value 0.987 | locus YLL041C, strain sdh2, stronger effect = lower value 0.987 | locus YLR027C, strain aat2, stronger effect = lower value 0.991 | locus YLR039C, strain RIC1, stronger effect = lower value 1.04 | locus YLR058C, strain SHM2, stronger effect = lower value 1.02 | locus YLR102C, strain apc9, stronger effect = lower value 0.999 | locus YLR113W, strain HOG1, stronger effect = lower value 1.06 | locus YLR221C, strain rsa3, stronger effect = lower value 0.956 | locus YLR258W, strain gsy2, stronger effect = lower value 0.979 | locus YLR262C, strain YPT6 (second series), stronger effect = lower value 0.97 | locus YLR262C, strain YPT6, stronger effect = lower value 1.02 | locus YLR268W, strain sec22, stronger effect = lower value 1.01 | locus YLR320W, strain mms22, stronger effect = lower value 0.941 | locus YLR330W, strain CHS5, stronger effect = lower value 1.01 | locus YLR342W, strain FKS1 (second series), stronger effect = lower value 1.01 | locus YLR342W, strain FKS1, stronger effect = lower value 0.974 | locus YLR357W, strain rsc2, stronger effect = lower value 0.965 | locus YLR370C, strain arc18, stronger effect = lower value 0.973 | locus YLR371W, strain rom2, stronger effect = lower value 1 | locus YLR384C, strain iki3, stronger effect = lower value 0.985 | locus YLR418C, strain cdc73, stronger effect = lower value 1.03 | locus YML016C, strain PPZ1, stronger effect = lower value 1.01 | locus YML032C, strain rad52, stronger effect = lower value 0.993 | locus YML120C, strain ndi1, stronger effect = lower value 0.925 | locus YML124C, strain tub3, stronger effect = lower value 1 | locus YMR058W, strain fet3, stronger effect = lower value 0.979 | locus YMR078C, strain ctf18, stronger effect = lower value 0.999 | locus YMR125W, strain sto1, stronger effect = lower value 0.935 | locus YMR129W, stronger effect = lower value 0.992 | locus YMR205C, strain PFK2, stronger effect = lower value 0.927 | locus YMR223W, strain ubp8, stronger effect = lower value 0.988 | locus YMR231W, strain pep5, stronger effect = lower value 0.993 | locus YMR263W, strain SAP30, stronger effect = lower value 1.02 | locus YMR307W, strain GAS1, stronger effect = lower value 1.07 | locus YNL067W, strain RPL9B, stronger effect = lower value 1.01 | locus YNL071W, strain lat1, stronger effect = lower value 0.986 | locus YNL153C, strain GIM3, stronger effect = lower value 1 | locus YNL183C, strain NPR1, stronger effect = lower value 0.986 | locus YNL209W, strain ssb2, stronger effect = lower value 0.976 | locus YNL233W, strain BNI4, stronger effect = lower value 1 | locus YNL248C, strain rpa49, stronger effect = lower value 0.968 | locus YNL250W, strain rad50, stronger effect = lower value 0.979 | locus YNL271C, strain bni1, stronger effect = lower value 0.995 | locus YNL298W, strain CLA4, stronger effect = lower value 0.999 | locus YNL307C, strain MCK1, stronger effect = lower value 0.996 | locus YNL322C, strain KRE1 (second series), stronger effect = lower value 0.974 | locus YNL322C, strain KRE1, stronger effect = lower value 1.01 | locus YNR049C, strain mso1, stronger effect = lower value 0.967 | locus YNR052C, strain pop2, stronger effect = lower value 1 | locus YOL006C, strain TOP1, stronger effect = lower value 1.06 | locus YOL012C, strain htz1 0.752 | locus YOL147C, strain pex11, stronger effect = lower value 0.998 | locus YOR001W, strain rrp6, stronger effect = lower value 1.01 | locus YOR061W, strain CKA2, stronger effect = lower value 1.01 | locus YOR069W, strain VPS5, stronger effect = lower value 1 | locus YOR070C, strain gyp1, stronger effect = lower value 0.993 | locus YOR080W, strain dia2, stronger effect = lower value 0.973 | locus YOR083W, strain WHI5, stronger effect = lower value 0.936 | locus YOR106W, strain vam3, stronger effect = lower value 0.932 | locus YOR136W, strain idh2, stronger effect = lower value 1.01 | locus YOR144C, strain elg1, stronger effect = lower value 1.01 | locus YOR184W, strain ser1, stronger effect = lower value 1.01 | locus YOR231W, strain MKK1, stronger effect = lower value 1.02 | locus YOR265W, strain rbl2, stronger effect = lower value 0.977 | locus YOR270C, strain vph1, stronger effect = lower value 0.988 | locus YOR290C, strain snf2, stronger effect = lower value 0.943 | locus YOR316C, strain cot1, stronger effect = lower value 0.997 | locus YPL051W, strain arl3, stronger effect = lower value 0.973 | locus YPL055C, strain LGE1, stronger effect = lower value 1.02 | locus YPL078C, strain atp4, stronger effect = lower value 0.928 | locus YPL106C, strain sse1, stronger effect = lower value 0.942 | locus YPL240C, strain hsp82, stronger effect = lower value 1 | locus YPL241C, strain CIN2, stronger effect = lower value 1.01 | locus YPL256C, strain CLN2, stronger effect = lower value 1.04 | locus YPR119W, strain clb2, stronger effect = lower value 0.995 | locus YPR141C, strain kar3, stronger effect = lower value 0.987 | locus YPR163C, strain tif3, stronger effect = lower value 1 | locus YPR167C, strain met16, stronger effect = lower value 1 | strain wtn01, stronger effect = lower value 0.995
